In the library only some 6.9% were active in any assay of this set; here they are far more common.
Mdm2 MdmX PPI: human Mdm2/MdmX binding inhibition. AID 485346. inhibition, % at 8 µM. actives 3% (n = 330,000). O15151+Q00987. SaOS-2 split-luciferase Mdm2/MdmX complementation, luminescence;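 active = inhibition of at least 50% at 8 µM in the primary screen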
Target sequence (O15151 whole entry, looked up): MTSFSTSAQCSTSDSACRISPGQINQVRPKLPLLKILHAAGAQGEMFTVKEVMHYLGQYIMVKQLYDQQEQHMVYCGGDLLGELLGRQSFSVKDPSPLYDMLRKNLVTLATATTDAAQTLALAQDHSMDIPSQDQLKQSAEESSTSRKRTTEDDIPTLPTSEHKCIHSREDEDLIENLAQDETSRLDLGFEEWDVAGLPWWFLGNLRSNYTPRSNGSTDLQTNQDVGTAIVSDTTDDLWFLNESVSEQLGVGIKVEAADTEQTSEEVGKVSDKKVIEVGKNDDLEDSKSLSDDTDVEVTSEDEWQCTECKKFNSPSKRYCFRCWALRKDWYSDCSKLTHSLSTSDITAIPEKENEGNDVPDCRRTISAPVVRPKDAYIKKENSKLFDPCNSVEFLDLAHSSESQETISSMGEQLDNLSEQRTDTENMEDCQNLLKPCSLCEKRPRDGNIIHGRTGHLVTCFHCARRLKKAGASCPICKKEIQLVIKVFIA
Target sequence (Q00987 whole entry, looked up): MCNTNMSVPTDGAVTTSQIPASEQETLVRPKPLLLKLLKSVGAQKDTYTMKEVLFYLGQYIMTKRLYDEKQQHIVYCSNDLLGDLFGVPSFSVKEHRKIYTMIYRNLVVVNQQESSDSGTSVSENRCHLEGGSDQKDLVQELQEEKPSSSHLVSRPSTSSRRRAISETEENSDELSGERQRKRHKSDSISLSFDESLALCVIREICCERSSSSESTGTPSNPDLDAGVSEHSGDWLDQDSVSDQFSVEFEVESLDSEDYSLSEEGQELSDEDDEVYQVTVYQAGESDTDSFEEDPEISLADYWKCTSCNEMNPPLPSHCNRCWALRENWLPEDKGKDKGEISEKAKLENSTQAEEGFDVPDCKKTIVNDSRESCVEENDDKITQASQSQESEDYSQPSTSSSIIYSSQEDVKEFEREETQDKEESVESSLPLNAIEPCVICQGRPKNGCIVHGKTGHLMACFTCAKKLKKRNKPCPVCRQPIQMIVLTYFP
CSC inhib: blocks cancer stem cells | cancer stem cell-like cells viability, luminescence | actives 1.1% (n = 300,000) | AID 2717 | inhibition, % at 7.5 µM; in the data active = inhibition above about 75%; inconclusive = no clear call, values can overlap the other calls; tested in HMLE shEcad cells
SKKanGAS inh: inhibitors of SKKanGAS S. pyogenes growth in kanamycin (SK-promoter or general growth effect) | inhibition, % at 7.5 µM | BacTiter-Glo, 6 h | actives 1.3% (n = 300,000);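 active = mean replicate score, as percent of positive control median, at least 50; inconclusive = mean below 50 but one replicate at or above 50; inactive = mean and every replicate below 50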;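 also: strain carries kanamycin resistance gene driven by streptokinase promoter and grows in 40 µg/ml kanamycin; loss of luminescence reflects streptokinase promoter inhibition or plain growth inhibition; 0% = median of DMSO wells and 100% = positive control at its reference dose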
MPTP block: permeability transition pore inhibition. AID 602449. actives 1.4% (n = 360,000). isolated mouse mitochondria, Ca2+ swelling absorbance, 30 min. inhibition, % at 10 µM;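 active = inhibition of 50% or more, scaled per plate between neutral and stimulator controls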;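 also: 0% = DMSO wells given calcium and 100% = 1 mM EGTA wells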
NR3A LBD binder: modulators (binders) of human NR3A ligand-binding domain; actives 2.5% (n = 340,000); NR3A LBD differential scanning fluorimetry, Tm shift; 0% = protein alone, 100% = glycine-bound protein; AID 1259313; Tm shift relative to glycine control, % at 25 µM;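 active = melting temperature shift of at least 10% of the positive control shift, at one fixed dose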
Beta apoptosis: beta cell apoptosis inhibition; INS-1E cytokine-induced death, ATP luminescence, 48 h; percent of positive-control rescue, neutral wells zero; protection from apoptosis, % (concentration not given with the values); actives 0.8% (n = 300,000); AID 435005;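 active = Every replicate reaches about 75%, or at least half do and their mean reaches it too, limit read from the data; inconclusive = At least half of replicates reach the limit but their mean does not; inactive = Under half of replicates reach the limit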;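 also: 0% = cytokine-treated negative control wells and 100% = positive control rescue; higher means more ATP so stronger rescue from cytokine killing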
Rh123 counter: mitochondrial membrane potential, counter-screen | AID 624504 | actives 78% (n = 5,000) | inhibition, % at 10 µM | shares compounds with MPTP block | isolated mitochondria, Rhodamine 123 fluorescence; in the data active = inhibition above about 22%;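 also: 0% = DMSO vehicle and 100% = positive control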
An asterisk follows results filed as active; ? = inconclusive; nt = no result given.

SMILES | Mdm2 MdmX PPI | CSC inhib | SKKanGAS inh | MPTP block | NR3A LBD binder | Beta apoptosis | Rh123 counter
Cc1cccc(NC(=S)NCC(C)CSc2ccc(Cl)cc2)c1 (centres undefined) | -9 | ? | 31 | 89* | 9 | 14 | 94*
CCCOc1ccc(Cn2cnc3ccccc32)cc1 | 5 | 1 | nt | 89* | 0 | 15 | 77*
CNC(=S)Nc1ccc(C23CC4CC(CC(C4)C2)C3)cc1 | -18 | 44 | -13 | 52* | 0 | 16 | 66*
CC(=O)OC[C@@H]1CN(Cc2ccccc2)C[C@H](n2cnc3c(NCc4ccc(F)cc4)ncnc32)O1 | nt | nt | nt | -2 | nt | nt | nt
COc1cccc(N2CCN(C(=O)c3ccc(CS(=O)c4ccc(Cl)cc4)o3)CC2)c1 (centres undefined) | 46 | 49 | 6 | -1 | -1 | 5 | nt
O=C(Nc1ccncc1)c1ccc(Cl)c(S(=O)(=O)N2CCc3ccccc32)c1 | 43 | 30 | -6 | 58* | nt | nt | 91*
O=C(Nc1ccccc1)c1cnc2ccccc2n1 | -16 | -4 | -3 | 1 | 3 | -7 | nt
CC(=O)C1(C)C(=O)N(c2ccc(F)cc2)C(=O)N1c1ccc(F)cc1 (centres undefined) | nt | nt | nt | -2 | 0 | nt | nt
CCOC(=O)N(C)OC(=O)Nc1ccc(Cl)c(Cl)c1 | 11 | 6 | -11 | 73* | 3 | 0 | 83*
CC1Cc2cc(S(=O)(=O)NCc3ccccc3)ccc2N1C(=O)C1CCC1 (centres undefined) | -2 | 5 | 6 | 72* | 0 | 7 | 53*
O=C(c1ccccc1)N1CCN(c2ncnc3sc4c(c23)CCC4)CC1 | 27 | 2 | -1 | 53* | 0 | 25 | 45*
O=C(CSC1=NCCS1)Nc1ccc2ccccc2c1 | -17 | 14 | 4 | 0 | 1 | 2 | nt
Cc1cc(C)c(NC(=O)Cn2c(=O)c3cccn3c3ccccc32)c(C)c1 | 3 | -4 | -3 | -1 | -2 | 1 | nt
CCn1c(NC(=O)c2ccccc2)nc2ccccc21 | -8 | 7 | 23 | -1 | -1 | 6 | nt
Cc1cccc(C)c1OCC(O)CN1CCC(CN2C(=O)c3cccc4cccc(c34)C2=O)CC1 (centres undefined) | 44 | -5 | ? | 62* | -3 | 26 | 11
COc1cc(/C=C/C(=O)OCC(=O)N2CC(C)OC(C)C2)ccc1OCC#N (centres undefined) | nt | nt | nt | -1 | nt | nt | nt
Cc1ccc(Sc2cc(NCCCO)c([N+](=O)[O-])c3nonc23)cc1 | 24 | 7 | 4 | 72* | -1 | -11 | 34*
CCOc1cc(N2CCOCC2)c(OCC)cc1NS(=O)(=O)c1ccc2c(c1)CC(=O)N2 | nt | nt | nt | 0 | nt | nt | nt
CSc1ccccc1NC(=O)Nc1cccc(Cl)c1 | -59 | nt | -1 | 62* | 10* | nt | 85*
COc1ccc(C(=O)OCC(=O)N2CCCC2=O)c(OC)c1 | 12 | -10 | -15 | -2 | 0 | 5 | nt
NS(=O)(=O)c1ccc(CCN2C(=O)CCC2=O)cc1 | 1 | -12 | -2 | 0 | 2 | -3 | nt
Cc1nc2ccccc2c2c1CC(C(C)(Cl)Br)O2 (centres undefined) | 15 | -10 | -6 | 60* | -1 | 57 | 84*
CCOc1ccc2nc(NC(=O)C3(C)CC3(Br)Br)sc2c1 (centres undefined) | -47 | 41 | 20 | -1 | -5 | nt | nt
O=C(NC(NNc1ccc([N+](=O)[O-])cc1)(C(F)(F)F)C(F)(F)F)c1ccc(Cl)cc1 | 41 | 34 | 33 | 98* | 1 | -3 | 78*
Cc1ccc(OC(C)C(=O)N=Nc2c(O)[nH]c3ccc([N+](=O)[O-])cc23)cc1 (centres undefined) | 9 | 46 | 6 | 73* | 4 | -1 | 68*
SMILES | Mdm2 MdmX PPI | CSC inhib | SKKanGAS inh | MPTP block | NR3A LBD binder | Beta apoptosis | Rh123 counter
CCN(c1ccccc1)S(=O)(=O)c1cc(C(=O)Nc2cccc(Cl)c2)ccc1F | 38 | nt | 32 | 95* | 15* | nt | 69*
Fc1c(F)c(C(F)(F)F)c(F)c(F)c1N/N=C\c1cccs1 | 35 | 26 | 25 | 87* | 22* | 10 | 70*
COc1ccccc1-n1cnc2cc(NS(=O)(=O)c3ccc(Br)cc3)ccc21 | 27 | 31 | 38 | 55* | -7 | 12 | 50*
COc1ccc(Nc2nc3cc(-c4ccccc4C)sc3c(=O)n2C)cc1OC | nt | nt | nt | 1 | nt | nt | nt
Cc1ccc(NC(=O)CN(C)C(=O)/C=C/c2ccc3c(c2)OCO3)cc1 | 6 | nt | nt | 0 | 3 | -1 | nt
CCOc1ccc(C(=O)COC(=O)Cn2cnc3c2c(=O)n(C)c(=O)n3C)cc1 | 9 | -14 | nt | 0 | -1 | -4 | nt
Cc1cnc2cc(Cl)ccc2c1SCC(=O)O | nt | -1 | 8 | -1 | 4 | -3 | nt
CC(=O)Nc1ccc(NC(=O)CSc2nc3nc(-c4cccs4)cc(C(F)(F)F)c3c(=O)[nH]2)cc1 | 11 | -3 | 1 | 2 | 4 | 2 | nt
c1ccc(N2CC3CCc4ccccc4C3=N2)cc1 (centres undefined) | -54 | 13 | -5 | 2 | 6 | 1 | nt
O=[N+]([O-])c1ccc(N/N=C/C=C/c2ccco2)cc1 | -46 | 11 | -7 | 76* | 41* | nt | 70*
O=C(NNc1ccccc1Br)C(=O)n1ccc2ccccc21 | -6 | 85* | 12 | 57* | -4 | -11 | 57*
Cc1ccsc1C(=O)NN=C1CCCCCC1 | 4 | -6 | -4 | -1 | 2 | 0 | nt
CCSC1=NSC2=NC(=O)/C(=C\c3coc4ccccc4c3=O)C(=N)N12 | nt | 12 | nt | 101* | 11* | -1 | 74*
CC(C)(C)c1ccc(C(=O)N2CCN(c3nc4ccccc4o3)CC2)cc1 | 40 | nt | 4 | 52* | -2 | 35 | 44*
N#Cc1cnc2sc3ccccc3n2c1=N | -28 | -7 | 3 | 72* | -3 | 3 | 81*
Fc1cc(F)cc(NC(=S)Nc2ccccc2N2CCOCC2)c1 | 7 | -4 | -7 | 94* | 0 | -4 | 102*
Cc1c(OC(C)C(=O)NCC(O)c2ccccc2)ccc2c3c(c(=O)oc12)CCC3 (centres undefined) | 17 | 9 | -7 | 0 | -5 | 10 | nt
C[C@@]12CCC3[C@@](CCC4[C@@]3(C)CCC[C@@]4(C)C(=O)N3CCCCC3)(CC1=O)C2 (some centres undefined) | -2 | -7 | nt | -2 | 2 | 2 | nt
CCCOc1ccc(S(=O)(=O)NNC(=O)c2cc3ccccc3o2)cc1 | 15 | -8 | 1 | 66* | -2 | 3 | 31*

Screens: PubChem BioAssay, several laboratories
